Laboratory results from PubChem BioAssay AID488841 (Sanford-Burnham Center for Chemical Genomics, 2010).
Out of some 1,400 compounds screened, about 380 (27%) were called active.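 Rule for the calls: active = mean inhibition above 50% across duplicate retests at 10 µM; inactive = the rest.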 Some of the results follow.

experiment: yeast NALP1 reporter signal suppression – S. cerevisiae, luminescence, single concentration, NALP1 inhibitor project, confirmation (AID 488841);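 note: plate controls were DMSO in galactose medium for no effect and cells in plain SD medium for full effect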; details: S. cerevisiae NALP1/ASC/Caspase-1 reporter, beta-gal luminescence; at 10 µM; hits give high values

Structure (SMILES)	inhibition
O=C(CSC1=NS(=O)(=O)c2ccccc21)Nc1ccccc1	37% (inactive)
CCOC(=O)c1c(C)[nH]c(N=Nc2cccc(C)c2)c1C	46.4% (inactive)
CCCCCCCCCCCCCCCC[n+]1ccc(C(N)=O)cc1	81.4% (active)
COc1ccccc1NS(=O)(=O)c1ccc(NC(=O)Cc2cccs2)cc1	31.7% (inactive)
CCc1ccc(OCCCC(=O)Nc2cccc(C(=O)O)c2)cc1	27.1% (inactive)
Cc1cccc2sc(N(CCCN(C)C)C(=O)c3sc4ccccc4c3Cl)nc12	35.9% (inactive)
Cc1ccc(NC2(C#N)C(=O)Nc3ccccc32)cc1 (configuration not stated)	30.8% (inactive)
CN(C=[N+](C)C)c1cccc2c1C(=O)c1ccccc1C2=O	37% (inactive)
Cc1ccc2cc3cc(C(=O)NCCCN4CCc5ccccc5C4)oc3nc2c1	30.9% (inactive)
Cc1c(C(=O)NCC2COc3ccccc3O2)oc2ccc(S(=O)(=O)N3CC(C)CC(C)C3)cc12 (configuration not stated)	21.3% (inactive)
CC(/C=N/NC(=O)CSc1ccccn1)=C\c1ccc(C(C)C)cc1	26.2% (inactive)
O=C(c1cnn2ccccc12)N1CCc2ccccc21	58% (active)
CCOC(=O)c1ccc(NC(=O)c2nccnc2C(=O)O)cc1	18.4% (inactive)
Nc1nc(NCc2ccco2)nc(N2CCCCCC2)c1[N+](=O)[O-]	62.6% (active)
Cc1sc(NC(=O)c2ccco2)nc1-c1ccccc1	73% (active)
COc1ccc(OCCCC(=O)NCC(C)C)cc1	32.4% (inactive)
COc1ccc(-c2cc(-c3cc(OC)ccc3O)[nH]n2)cc1	49.4% (inactive)
c1ccc(CC2CCN(c3nnnn3-c3ccccc3)CC2)cc1	26.4% (inactive)
O=C(c1ccc2c(Cl)c3c(nc2c1)CCCC3)N1CCN(c2ccc(F)cc2)CC1	64.8% (active)
COC1=C(N)C(=O)c2nc(-c3nc(C(=O)O)c(C)c(-c4ccc(OC)c(OC)c4O)c3N)ccc2C1=O	33.7% (inactive)
CN(c1ccccc1)c1ccc(/C=C/[N+](=O)[O-])cc1	95% (active)
CCCCC(=O)Nc1ccc(C(=O)NNC(=S)NC(=O)c2ccco2)cc1	42.2% (inactive)
CC1CC1C(=O)Nc1nc(-c2ccccc2)cs1 (configuration not stated)	66.7% (active)
CN1/C(=C\C(=O)Nc2ccc(Cl)cc2)C(C)(C)c2ccccc21	42.2% (inactive)
CCOC(=O)c1c(C)[nH]c(C(=O)COC(=O)c2oc3ccccc3c2C)c1C	23.3% (inactive)
O=C(CN1CCCCC1)Nc1cccc(Oc2ccccc2)c1	25.9% (inactive)

Structure (SMILES)	inhibition
CCCN(Cc1nc(-c2ccc(Cl)cc2)no1)CC1CCCO1 (configuration not stated)	53.1% (active)
COc1ccc(C(=O)C2CCCN(C(=O)Cn3nc(C)cc3C)C2)cc1F (configuration not stated)	36.5% (inactive)
Cc1nc(-c2ccccc2)sc1C(=O)CSc1ccccc1	42% (inactive)
CC1CCN(c2ccccc2NC(=O)c2ccc(N3CCOCC3)c([N+](=O)[O-])c2)CC1	1.35% (inactive)
CN1CCc2cccc3c2[C@H]1Cc1ccc(O)c(O)c1-3	42.5% (inactive)
Cc1ccc(C(=O)/C=C/c2cn(CC(O)CN3CCOCC3)c3ccccc23)cc1 (configuration not stated)	39.7% (inactive)
CCCCCCOc1ccc(-c2ccc(C#N)cn2)cc1	34.9% (inactive)
CN1CCc2cccc3c2[C@@H]1Cc1ccc(O)c(O)c1-3	71.3% (active)
CCCCCCCCCCCCCCCC[n+]1cccc(C(=O)N(CC)CC)c1	80.4% (active)
O=[N+]([O-])c1ccc2cn(-c3ccccc3)nc2c1	40.4% (inactive)
COc1ccc(OC)c(N/C(=N/C(=S)Nc2ccccc2)Nc2nc(C)cc(C)n2)c1	30.3% (inactive)
CCC(C)(C)NCC(=O)Nc1ccc(OC(F)(F)F)cc1	36.4% (inactive)
O=C(c1ccc(COc2ccccc2Br)cc1)N1CCCCC1	36.5% (inactive)
Cc1nc(NC(=O)CCc2ccccc2)ccc1Br	64% (active)
CC(C)C(C(=O)O)N1C(=O)/C(=C/c2cccn2C)SC1=S (configuration not stated)	42.4% (inactive)
Cc1ccc2c(c1)c1c3n2CCCNC3CCC1 (configuration not stated)	43.8% (inactive)
CCOCCCn1c(=NC(C)=O)c(C(=O)OCC)cc2c(=O)n3ccccc3nc21	23.1% (inactive)
COc1ccc(/C=C\c2onc(C)c2S(=O)(=O)N2CCC(C(=O)NCc3ccco3)CC2)cc1	41.2% (inactive)
CN(C#N)c1nc(Cl)nc(Nc2cccc(Cl)c2)n1	23.4% (inactive)
COCCCN(CCCN)Cc1ccco1	73.2% (active)
COc1ccccc1NC(=O)C1=C(C)NC(=O)NC1c1cccs1 (configuration not stated)	27.1% (inactive)
CCN(CC1COc2ccccc2O1)S(=O)(=O)c1ccc(C)cc1 (configuration not stated)	39.2% (inactive)
CS(=O)(=O)N1N=C(c2ccco2)CC1c1ccc(Cl)cc1 (configuration not stated)	19.9% (inactive)
COc1ccc(N(CCC#N)S(=O)(=O)c2ccc(Cl)cc2)cc1	26.2% (inactive)
CCN(CC)c1ccc(/C=C2/SC(=O)N(C(C)C)C2=O)o1	65.5% (active)
CC1CN(S(=O)(=O)c2ccc(C(=O)Nc3nc(-c4cc5ccccc5o4)cs3)cc2)CC(C)O1 (configuration not stated)	30.1% (inactive)

Structure (SMILES)	inhibition
CC(C)(CN1CCN(Cc2ccccc2)CC1)NS(=O)(=O)c1ccc(Cl)cc1	42.2% (inactive)
Cc1ccc(-n2c(Cl)c(Cl)nc(Cl)c2=O)cc1	100% (active)
c1ccc2cc(CSCc3nc4ccccc4[nH]3)ccc2c1	42.5% (inactive)
CC1CCC2C(=O)N(c3ccc(C(=O)Oc4cccc5cccnc45)cc3)C(=O)C2C1 (configuration not stated)	31.1% (inactive)
COC(=O)/C=C/C(=O)Nc1cccc(C(F)(F)F)c1	56.3% (active)
N/C(Cc1ccc(Cl)cc1Cl)=N\OC(=O)c1cccs1	51.2% (active)
CC(C)C(=O)c1cc2c(cc1NC(=O)Nc1cccc3ccccc13)OCCO2	28.3% (inactive)
CNC(=O)c1ccsc1NC(=O)c1sc2ccccc2c1Cl	33.5% (inactive)
O=C1/C(=C/c2ccccc2)CCCc2ccccc21	57.9% (active)
CCOC(=O)N1CCN(c2ccc(Cl)c(Cl)c2)CC1	60.3% (active)
CCC(C(=O)NCc1ccco1)N(C(=O)CNS(=O)(=O)c1ccccc1)c1ccc(OC)cc1 (configuration not stated)	23.4% (inactive)
COc1ccc2c(c1)CC/C(=C/c1ccco1)C2=O	71.4% (active)
O=C(Cc1ccc([N+](=O)[O-])cc1)c1ccc(O)cc1O	39% (inactive)
C=CCn1c(=O)c2ccc(C(=O)NCc3ccccc3)cc2n(Cc2ccccc2Cl)c1=O	27% (inactive)
CCCc1[nH]nc2c1C(c1ccoc1)C(C#N)=C(N)O2 (configuration not stated)	37.9% (inactive)
CCOC(=O)CSc1nnc(-c2ccccc2)c(=O)[nH]1	33.8% (inactive)
COC(=O)c1ccccc1SC1CC(=O)N(c2ccccc2)C1=O (configuration not stated)	40.2% (inactive)
Cc1cc(C)n(C(C[N+](=O)[O-])c2ccc(Cl)cc2)n1 (configuration not stated)	92% (active)
O=C(CNC(c1ccccc1)c1ccccc1)Nc1c(F)cccc1F	26.1% (inactive)
COc1ccc(C2=NN3C(=O)c4c(ccc(OC)c4OC)C3C2)cc1 (configuration not stated)	37.6% (inactive)
O=C1N/C(=N\N=C\c2cccnc2)SC1Cc1ccc(SC(F)F)cc1 (configuration not stated)	24.2% (inactive)
CCOC(=O)c1c(O)c2cc(Cl)ccc2n(CC)c1=O	40.1% (inactive)
CN(C)c1nc(N)nc(CSc2nnnn2-c2ccc(C(=O)O)cc2)n1	29.5% (inactive)
C/C(=N\N1CCN(c2ccc(Cl)cc2)CC1)c1ccco1	23.6% (inactive)
C/C(=N\NC(=O)c1csc(C)c1C)c1ccc(Cl)s1	40.9% (inactive)
O=C(CN1CCN(c2ccccc2)CC1)Nc1ccc2c(c1)CCC2	22.7% (inactive)

Structure (SMILES)	inhibition
CCOC(=O)c1ccccc1NC(=O)COc1cc(=O)n(CC)c2ccccc12	8% (inactive)
OC(CN1CCCCC1)Cn1c2ccc(Cl)cc2c2cc(Cl)ccc21 (configuration not stated)	52.5% (active)
CCCc1nn(C)c(C(=O)Nc2cccc(C)c2)c1Cl	42.2% (inactive)
O=S(=O)(Nc1ccc(-n2cccc2)cc1)c1ccc(Cl)cc1Cl	52.4% (active)
O=S(=O)(Cc1cc(Sc2ccccc2)nc(-c2ccccc2)n1)c1ccccc1	19.4% (inactive)
COc1cc(/C=C2\SC(=Nc3ccc(F)cc3)N(c3ccc(F)cc3)C2=O)ccc1OCC(=O)O	26.6% (inactive)
CCCc1[nH]n(-c2nc3ccccc3s2)c(=O)c1C=NCC(C)C	54.1% (active)
COc1ccc(CNc2nc(C)c([N+](=O)[O-])c(C)c2C#N)cc1	29.2% (inactive)
CCn1nc(C)cc1Nc1ccccc1	22.3% (inactive)
Cc1ccc(CN(C(=O)CNC(=O)c2cccs2)C(C(=O)NCC2CCCO2)c2ccccc2)cc1 (configuration not stated)	20.4% (inactive)
Cc1cc(N2CCOCC2)n2ncc(-c3ccccc3)c2n1	46.7% (inactive)
O=C(CCSCc1cccc(Cl)c1)NCCc1ccccc1	45.4% (inactive)
CCCCn1cnc2c1c(=O)[nH]c(=O)n2CCCC	21.8% (inactive)
Nc1c(Cl)ncnc1N/N=C/c1ccccn1	71.3% (active)
Oc1c(CN2CCCCC2)cc(Br)c2cccnc12	26.2% (inactive)
COc1cc(C(=O)CCN2CCC(c3ccccc3)C2)cc(OC)c1OC (configuration not stated)	41% (inactive)
O=C(O)c1cccnc1C(=O)N1CCc2c([nH]c3ccccc23)C1C(F)(F)F (configuration not stated)	0.7% (inactive)
CCOC(=O)c1nc(C)sc1-c1ccnn1S(=O)(=O)c1ccc(C)cc1	29.4% (inactive)
CC(C)N1CCC2(CC1)N=C(c1ccc3c(c1)OCO3)CC(c1cc(Cl)ccc1O)N2 (configuration not stated)	62.8% (active)
CNC(=O)c1nnsc1S(=O)c1ccc(Cl)cc1 (configuration not stated)	88.7% (active)
CC(NC(=O)Nn1cnnc1)(C(F)(F)F)C(F)(F)F	9.3% (inactive)
COc1ccc(CC(C)N2CCN(Cc3ccccc3)CC2)c(OC)c1 (configuration not stated)	27.8% (inactive)
COc1ccc(CNCCC(c2ccc(F)cc2)c2ccc(OC)cc2)cc1 (configuration not stated)	65.8% (active)
CC(C)NC(=O)c1ccc(COCC(F)(F)F)cc1	41.5% (inactive)
